Assay outcomes deposited in PubChem by National Center for Advancing Translational Sciences (NCATS).
HT1080 IDH1KD tx = toxicity to HT-1080 IDH1 knockdown cells (counter line); HT-1080 IDH1 knockdown viability, ATP luminescence, 48 h; Potency, µM (highest dose often 46.1 µM), hits mostly cytotoxic; 360,000 tested, 2% active
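Cytotoxicity counter-line: IDH1KD HT-1080, 48 h, CellTiter-Glo. Curves classed by r2, magnitude and activity.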
HT1080NT lethal = kills 2HG-producing HT-1080-NT fibrosarcoma cells | HT-1080-NT fibrosarcoma viability, CellTiter-Glo ATP luminescence, 48 h | Potency, µM (doses to about 46.1 µM), most hits filed as cytotoxic | 360,000 tested, 1.6% active | AID 686970;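 further: NT is the 2HG producing partner of a matched IDH1 knockdown line; nearly all actives have a fitted effect of over 55% in size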
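Viability by CellTiter-Glo luminescence after 48 h compound exposure at 37C of HT-1080-NT cells (750/well, RPMI, 5% FBS). % activity scaled between DMSO wells and medium-only wells, then curve-fitted and categorized by curve class.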
TDP1 cell noCPT = qHTS for Inhibitors of human tyrosyl-DNA phosphodiesterase 1 (TDP1): qHTS in cells in absence of CPT; DT40 Tdp1-/- hTDP1 cells, no CPT, ATP luminescence, 48 h; Potency, µM (highest dose often 46.2 µM), most hits filed as inhibitors; 420,000 tested, 15% active; AID 686978, 2013; further: nearly all actives have a fitted effect of over 55% in size
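Seeded 400 DT40-hTDP1 cells/well (vehicle DMSO, no 20 nM CPT); pinned compounds; ≥48 hr at 37 °C; CellTiter-Glo luminescence as viability measure.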
IL1B secr inh = blocks inflammasome-driven IL-1 beta release; 360,000 tested, 4.7% active; THP-1 LPS/ATP IL-1B secretion, AlphaLISA, 16 h; hits give low values; activity change, % at 57.5 µM; AID 743279; in the data active means activity change below about -50%; inconclusive means mostly about -30% to -49%
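THP-1 cells pretreated 1 hr with compounds (up to 57.5 uM final), then stimulated with LPS (250 ng/mL final) plus ATP (1.25 mM final); secreted IL-1B measured by AlphaLISA after 16 hr, decreased signal indicating inhibition.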
TDP1 cell CPT = growth inhibition of DT40 Tdp1-/-;hTDP1 cells with camptothecin (screen for TDP1 inhibitors); chicken DT40 Tdp1-/-;hTDP1 cells + 20 nM CPT, ATP luminescence, 48 h; Potency, µM (highest dose often 46.2 µM), actives largely listed as inhibitors; 420,000 tested, 12% active; AID 686979; further: nearly all actives have a fitted effect of over 55% in size
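Chicken DT40 Tdp1-/- cells complemented with human TDP1, 400 cells/well, exposed to compounds plus 20 nM camptothecin for at least 48 h at 37 C; viability read as ATP content by CellTiter-Glo luminescence.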
Hits are given with their value; i = inactive; ? = inconclusive; nt = no result given; ! = repeats disagree. An excerpt weighted towards active compounds, which were near 19% of everything screened. Unless noted, the call rests on the fitted dose curve; in most records, active means well fitted curve in the direction sought with a large enough effect; inconclusive means small, poorly fitted or top-dose-only effect, or another doubt; inactive means no such curve, though single readings can be large; an effect the other way counts as inactive or inconclusive.

SMILES | HT1080 IDH1KD tx | HT1080NT lethal | TDP1 cell noCPT | IL1B secr inh | TDP1 cell CPT
CC1CCN(C(=O)c2c(NC(=O)c3ccccc3F)sc3c2CCC(C(C)(C)C)C3)CC1 (configuration not stated) | nt | nt | i | nt | i
CC(CNC(=O)Cn1ccc2cc(S(=O)(=O)N3CCCCC3)ccc21)c1ccccc1 (configuration not stated) | nt | nt | 20.6µM | nt | ?
O=C(NC1CC1)c1ccc2c(Cl)c3c(nc2c1)CCCC3 | i | i | ? | i | ?
Cc1c(C(=O)Nc2cccc(-c3nc4ccccc4s3)c2)oc2ccccc12 | nt | nt | 18µM | nt | 16µM
O=C1CN(C(=O)CN2C(=O)NC(c3ccccc3)(c3ccccc3)C2=O)c2ccccc2N1 | i | i | i | i | i
C(#Cc1ccccc1)C[N+]1(CC#Cc2ccccc2)CCCC1 | ? | i | 1µM | ? | 1.8µM
COc1ccc(/C=C(\C#N)C(=O)N2CCOCC2)cc1Br | i | i | i | -68 | i
COc1ccc(-c2cn3c(n2)sc2cc(C(=O)NCCc4ccc(OC)cc4OC)ccc23)cc1 | nt | nt | 9.2µM | nt | 7.3µM
COc1ccc(Cc2c(-c3ccccc3)nc3ccc(Cl)cn23)c(C)c1 | i | i | ? | i | ?
C=CCSC1=N/C(=C\C=C\c2ccco2)C(=O)S1 | i | i | 18.4µM | i | 23.1µM
CCC(NC(=S)NCc1ccc(F)cc1)c1ccccc1 (configuration not stated) | i | i | ? | i | ?
O=P(NCc1ccccc1)(OCc1ccccc1)OCc1ccccc1 | i | i | ? | i | ?
COC(=O)c1cnc(N2CCN(c3ccccc3F)CC2)c2ccccc12 | nt | nt | 16µM | nt | ?
COc1ccc(C)cc1NC(=O)CCc1c(C)nn(-c2ccc(N3CCCCC3)nn2)c1C | i | i | 26µM | ? | ?
OC(CN1CCN(C(c2ccccc2)c2ccccc2)CC1)c1ccccc1 (configuration not stated) | i | i | ? | i | ?
CN(c1ccccc1)S(=O)(=O)c1cccc(C(=O)Nc2ccc(N3CCOCC3)cc2)c1 | i | i | 18.4µM | ? | ?
CCOC(=O)c1csc(-c2snnc2C)n1 | i | i | i | i | i
Cc1ccc(S(=O)Cc2ccc(C(=O)NC3CCCCCC3)o2)cc1 (configuration not stated) | nt | nt | 16µM | nt | ?
CNC(=S)N/N=C/c1c2ccccc2c(Cl)c2ccccc12 | i | i | 5.8µM | i | 5.8µM
CC(C)Oc1ccc(C(=O)Nc2ccccc2N2CCOCC2)cc1 | i | i | i | i | i
CC1=NN(c2ccc(Cl)cc2)C(=O)C1C(c1cccc(O)c1)c1c(C)[nH]n(-c2ccc(Cl)cc2)c1=O (configuration not stated) | ? | 16µM | ? | i | ?
CC(=O)c1cccc(NC(=O)CSc2ccc(-c3ccccn3)nn2)c1 | ? | ? | ? | i | ?
O=C(COc1ccc(/C=N/NS(=O)(=O)c2ccccc2)cc1)Nc1cccc(Cl)c1 | ? | ? | 21µM | i | ?
CCN(CC)CCSc1nc2ccccc2c(=S)n1-c1ccccc1 | ? | ? | 23.1µM | -56.0 | ?
O=C(NCc1ccco1)c1cc(-c2ccc3c(c2)OCO3)on1 | ? | 2.24µM | i | i | i
SMILES | HT1080 IDH1KD tx | HT1080NT lethal | TDP1 cell noCPT | IL1B secr inh | TDP1 cell CPT
O=C(NCCC1=CCCCC1)c1cc(S(=O)(=O)N2CCOCC2)ccc1F | i | i | ? | i | 13µM
COc1ccc(/C=C2\Cc3ccccc3C2=O)cc1OC | i | i | ? | i | i
O=C(NC(Cc1c[nH]c2ccccc12)C(=O)O)OCC1c2ccccc2-c2ccccc21 (configuration not stated) | i | i | i | i | i
CC1=NN(C2=NS(=O)(=O)c3ccccc32)C(C)(O)C1 (configuration not stated) | i | i | 0.37µM | i | 0.41µM
Cc1cc(F)ccc1NC(=O)Cn1c(C)csc1=O | i | i | i | i | i
O=C(N[C@@H]1CCC(=O)N(CC[C@H](Sc2ccccc2)c2ccccc2)CC1)OCc1ccccc1 | ? | ? | 23µM | ? | ?
O=C(NCc1cccc(Cl)c1)C1CCCN(c2ncnc3c2nc2n3CCCCC2)C1 (configuration not stated) | i | i | 11.6µM | ? | i
